Bioassay records from PubChem.
Most compounds without a hit are left out; they make up all but 2.9% or so of the library.
Mcl1 Bid PPI: disrupts binding of human Mcl-1 to Bid peptide | Q07820 | TR-FRET Mcl-1/Bid-Dy647 peptide binding, 1536-well | inhibition, % at 21.7 µM | 0.97% of 220,000 active;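 active = compounds that cut the binding signal by more than half at the single screening dose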;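 also: His-tagged Mcl-1 with europium anti-His antibody binding Bid BH3 peptide; 0% = Mcl-1 plus peptide wells and 100% = peptide-only wells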
Pf gamet viab: inhibitors of late stage P. falciparum gametocyte viability | P. falciparum stage V gametocytes, ATP luminescence, 24 h | inhibition, % at 10.9 µM | 0.065% of 150,000 active | AID 743093;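 active = inhibition above the mean plus 3 SD of compounds within the control limits, set per campaign, cut at about 38% in these data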;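 also: 0% = DMSO wells and 100% = medium only without gametocytes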
Hck Nef HTS: blocks Nef-activated human Hck kinase | P08631 | Recombinant Hck-YEEI plus Nef, Z-Lyte FRET kinase assay | inhibition, % at 20 µM | 0.68% of 220,000 active;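 active = Hck-Nef kinase inhibition above about 50%, limit read from the data; inactive = inhibition below that limit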;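 also: 0% = DMSO with Hck plus Nef and 100% = Hck alone without Nef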
Mcl1 Noxa PPI: Mcl-1/Noxa interaction inhibition; TR-FRET Mcl-1/Noxa peptide binding, 2 h; Q07820; inhibition, % at 21.7 µM; 1.5% of 220,000 active;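 active = compounds that cut the protein-peptide binding signal by more than 50% relative to plate controls in a single-dose test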;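 also: His-tagged Mcl-1 with rhodamine Noxa BH3 peptide and terbium anti-His antibody; 0% = Mcl-1 plus Noxa peptide wells and 100% = peptide-only wells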
Bim-Mcl-1: disrupts Bim peptide binding to human Mcl-1. Q07820. Bead-based flow cytometry, Bim peptide-Mcl-1 binding. inhibition, % at 10 µM. 0.1% of 190,000 active; in the data active = inhibition above about 40%;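 also: 0% = no compound tracer wells and 100% = peptide blocker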
14-3-3 Bad inh: disrupts binding of bovine 14-3-3 zeta to phospho-Bad peptide. P63103. inhibition, % at 21.7 µM. 0.71% of 220,000 active. TR-FRET 14-3-3zeta/Dy647-pBad peptide displacement, 1 h;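 active = inhibition above about 70%, limit read from the data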;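 also: 0% = full 14-3-3 plus peptide FRET controls and 100% = background without 14-3-3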
Target sequence (P63103 whole entry, looked up): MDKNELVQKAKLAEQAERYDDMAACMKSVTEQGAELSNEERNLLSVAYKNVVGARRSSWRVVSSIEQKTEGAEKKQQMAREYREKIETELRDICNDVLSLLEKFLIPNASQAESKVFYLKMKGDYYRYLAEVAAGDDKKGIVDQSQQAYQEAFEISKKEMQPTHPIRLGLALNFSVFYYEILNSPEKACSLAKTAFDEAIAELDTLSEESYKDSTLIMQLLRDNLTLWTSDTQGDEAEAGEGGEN
Hck-Nef confirm: confirmation of Hck-Nef kinase inhibitors; shares compounds with Hck Nef HTS; AID 463188; calls only at 10 µM; Recombinant Hck-YEEI:Nef, Z-Lyte FRET kinase assay; 28% of 1,300 active;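 active = average inhibition of at least 50%, with Z-scores no higher than 3 in both the phospho-tyrosine peptide and fluorescence counterscreens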
Starred values were filed as active, the others as inactive; i = inactive; · = no result given; + = active, no number; [ ] = another dose, or the depositor's remark.

SMILES	Mcl1 Bid PPI	Pf gamet viab	Hck Nef HTS	Mcl1 Noxa PPI	Bim-Mcl-1	14-3-3 Bad inh	Hck-Nef confirm
CCn1c(C)nc2cc(C(=O)N/N=C/c3ccc(O)c(O)c3O)ccc21	42	12	75*	95*	11	36	+
Fc1cccc(/C=N/Nc2ncnc3nc[nH]c23)c1	2	·	65*	0	0	-6	+
COc1cc(NS(=O)(=O)c2ccc(NC(=S)NC(=O)/C=C/c3ccco3)cc2)ncn1	-54	11	91*	23	0	2	+
N#Cc1c(NC(=O)CN2CCN(S(=O)(=O)c3ccc4c(c3)OCCO4)CC2)sc2c1CCC2	39	·	53*	30	0	16	i
COc1ccc(Cc2nn[nH]n2)cc1	9	15	7	29	1	3	·
COc1cc(/C=C/C(=O)OCC(=O)Nc2sc3c(c2C#N)CCC(C)C3)ccc1OCC#N (centres undefined)	-35	-2	51*	10	-3	-15	i
Cc1c(Br)c(=O)oc2c(Br)c(O)ccc12	-14	-12	71*	16	-1	1	i
O=C(CSc1cn(Cc2ccccc2)c2ccccc12)Nc1nccs1	-19	·	1	-9	0	-3	·
CCN=c1scc(-c2cccs2)n1/N=C/c1cc(OC)ccc1O	-30	6	-2	25	-3	-14	·
COC(=O)CN(c1ccccc1)S(=O)(=O)c1cc(Br)ccc1OC	-14	-2	-20	10	-3	5	·
Cc1nc(NC(=O)c2ccccc2)sc1-c1csc(Nc2cccc(F)c2)n1	-51	·	1	56*	-4	71*	·
Cc1ccc2nc(NC(=O)c3cccc(-c4cc5ccccc5oc4=O)c3)sc2c1	75*	·	63*	32	-1	59	i
Cc1ccc(S(=O)(=O)NC(CC(=O)n2nc(C)cc2C)c2ccccc2)cc1 (centres undefined)	-4	-55	9	1	-1	8	·
CCOC(=O)CSc1n[nH]c(=S)s1	-19	-5	-3	1	·	16	·
CN(C)S(=O)(=O)c1cccc(NC(=O)c2cc3ccccc3o2)c1	-21	9	7	11	0	75*[fluorescence artefact?]	·
Cc1ccc(CNCC2CCCO2)o1 (centres undefined)	-20	·	0	11	0	15	·
O=C(O)c1ccccc1/C=N/NC(=O)c1cc(-c2ccco2)nc2ccccc12	27	8	71*	99*	·	70	+
C#CCOCCOCCOCCNc1nc(N2CCN(C(=O)[C@H]([C@@H](C)CC)n3cc([C@@H](N)CO)nn3)CC2)nc(N2CCN(C(=O)[C@H](CCCCN)n3cc([C@@H](N)C(C)CC)nn3)CC2)n1 (some centres undefined)	18	·	-9	21	-5	26	·
NC(=S)n1[nH]c(-c2ccc([N+](=O)[O-])cc2)c(N=Nc2cccc([N+](=O)[O-])c2)c1=O	82*	-5	76*	85*	1	91*	+
Cc1ccc(N2CC(C(=O)Nc3nnc(SCC(=O)Nc4cc(C)on4)s3)CC2=O)cc1 (centres undefined)	16	-18	9	-24	4	-3	·
CN(C(=O)c1sc2nc(N3CCOCC3)c3c(c2c1N)CCCC3)c1ccccc1	-22	8	53*	36	-2	-10	i
CC(NS(=O)(=O)c1ccc(Br)cc1)C(=O)NCc1ccc2c(c1)OCO2 (centres undefined)	0	8	-2	1	-3	4	·
COc1ccc2nc3c(cc2c1)c(NC(=O)C1CCCO1)nn3CC(C)C (centres undefined)	21	7	59*	28	3	-5	i
COc1ccc(-c2cc(=O)oc3cc(OCC(=O)c4cccc([N+](=O)[O-])c4)ccc23)cc1	50	-6	80*	46	2	70*[fluorescence artefact?]	i
Cc1ccc(NC(=O)OC(C)CNC(=O)Oc2cccc(C)c2)cc1 (centres undefined)	-9	-15	-12	2	0	-11	·
Cc1ccc(NC(=S)NC(=O)/C=C/c2ccco2)c(O)c1	-52	4	85*	40	-5	3	+
Cc1ccc2c(c1)/C(=C/c1ccco1)C(=O)N2	-36	3	50	7	-2	-16	·
